Assay results published in PubChem BioAssay (Tox21).
Values joined by “and” are separate entries in the source; they are usually repeats but may differ in a detail not shown here. Identical values can stand only once. Inconclusive results are not listed. Entries that show only a call come without a potency. Active and inactive are the calls of the source. Calls follow the shape of the dose curve; as a rule, active = well fitted curve in the direction sought with a large enough effect in the repeat runs; inconclusive = weak or mixed curves; inactive = no such curve, though single readings can be large; an effect the other way counts as inactive or inconclusive.

Columns and labels:
[1] = A CellTox Green Cytotoxicity Assay to monitor cytotoxicity in HEK293 cells - 8 hour (AID 1224884); also: nearly all actives have a fitted effect of over 35% in size; also: potency is read from the fitted curve at half-maximal effect
Outline: (§1)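 Fluorescence intensity, read at 0, 8, 16, 24, 32 and 40 h of compound treatment, reflected dye binding to DNA of dead HEK293 cells; compounds (23 nL, DMSO) were added 5 h after plating cells with reagent.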

[2] = qHTS RealTime-Glo MT Cell Viability Assay in HepG2 cells - 16 hour (AID 1224885); also: nearly all actives have a fitted effect of over 50% in size; also: potency is read from the fitted curve at half-maximal effect
Outline: (§2)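 Compound treatment began 5 h after plating HepG2 cells (600/well) with NanoLuc luciferase and prosubstrate. Plates stayed at 37 C for 40 h; luminescence was captured at six time points, 0 h through 40 h.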

[3] = qHTS RealTime-Glo MT Cell Viability Assay in HEK293 cells - 24 hour (AID 1224886); also: nearly all actives have a fitted effect of over 50% in size; also: potency is read from the fitted curve at half-maximal effect
Outline: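 Quantitative high-throughput screen of the Tox21 10K library in HEK293: cells and RealTime-Glo reagents plated together, compound added at 5 h, luminescence monitored through 40 h at 37 C.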

[4] = qHTS RealTime-Glo MT Cell Viability Assay in HEK293 cells - 8 hour (AID 1224887); also: nearly all actives have a fitted effect of over 50% in size; also: potency is read from the fitted curve at half-maximal effect
Outline: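 Viable HEK293 cells reduce a cell-permeant prosubstrate; the product diffuses out and is consumed by NanoLuc in the medium to give light. Compounds went in after a 5 h incubation and plates were read over the treatment course.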

[5] = A CellTox Green Cytotoxicity Assay to monitor cytotoxicity in HEK293 cells - 16 hour (AID 1224888); also: nearly all actives have a fitted effect of over 35% in size; also: potency is read from the fitted curve at half-maximal effect
Outline: as §1

[6] = qHTS RealTime-Glo MT Cell Viability Assay in HepG2 cells - 0 hour (AID 1224889); also: nearly all actives have a fitted effect of over 50% in size
Outline: as §2

[7] = qHTS assay to identify small molecule antagonists of the estrogen receptor alpha (ER-alpha) signaling pathway using the BG1 cell line in the presence of 0.1 nM 17-beta-estradiol - cell viability counter screen (AID 1259241); also: nearly all actives have a fitted effect of over 40% in size; also: potency is read from the fitted curve at half-maximal effect
Outline: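 Measures cytotoxicity alongside the ER-alpha antagonist readout: VM7Luc4E2 cells, charcoal-stripped serum, 0.1 nM 17beta-estradiol final, 22 hr compound incubation at 37C, CellTiter-Fluor fluorescence.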

[8] = A CellTox Green Cytotoxicity Assay to monitor cytotoxicity in HepG2 cells - 0 hour (AID 1224882); also: nearly all actives have a fitted effect of over 35% in size
Outline: (§3)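 Using 1536-well format, dye-containing HepG2 suspension was seeded, allowed 5 h at 37 C/5% CO2, dosed by pintool with compounds, positive and negative controls, and imaged for fluorescence across 40 h.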

[9] = A CellTox Green Cytotoxicity Assay to monitor cytotoxicity in HepG2 cells - 8 hour (AID 1224890); also: nearly all actives have a fitted effect of over 45% in size; also: potency is read from the fitted curve at half-maximal effect
Outline: as §3

Row | SMILES | Potency [1] | Potency [2] | Potency [3] | Potency [4] | Potency [5] | Potency [6] | Potency [7] | Potency [8] | Potency [9]
1 | N[C@@H]1CONC1=O | inactive | inactive | inactive | inactive | inactive | inactive | inactive |  | 
2 | CN(C)c1ccc(C(=C2C=CC(=[N+](C)C)C=C2)c2ccccc2)cc1 | inactive | 10.7 µM (active) [middle of 4 runs] |  | 13.8 µM (active) and 10.7 µM (active) and 13.4 µM (active) |  | inactive | 30.6 µM (active) and 15 µM (active) | inactive | 21.9 µM (active) and 8.49 µM (active)
3 | CCCCCCCCCCCCCC[P+](CCCC)(CCCC)CCCC | 17.3 µM (active) and 21.9 µM (active) | 21.8 µM (active) and 15.5 µM (active) | 387 nM (active) and 616 nM (active) | 24.4 µM (active) and 19.5 µM (active) | 17.3 µM (active) and 19.5 µM (active) | inactive | 60.8 µM (active) and 30.6 µM (active) | inactive | 24.4 µM (active) and 19.5 µM (active)
4 | C=C(C)C(=O)O | inactive | inactive | inactive | inactive | inactive | inactive | inactive | inactive | 
5 | COc1cc(C(=S)N2CCOCC2)ccc1O | inactive | inactive | inactive | inactive | inactive | inactive | inactive | inactive | inactive
6 | CC(C)(C)c1cc(C(C)(C)C)c(O)c(C(C)(C)C)c1 | inactive | inactive | inactive | inactive |  | inactive | inactive | inactive | inactive
7 | Nc1cc(S(=O)(=O)O)cc2cc(S(=O)(=O)O)cc(O)c12 | inactive | inactive |  |  | inactive | inactive |  | inactive | inactive
8 | O=C1CC2(CCCC2)CC(=O)N1CCCCN1CCN(c2ncccn2)CC1 | inactive | inactive |  | inactive | inactive | inactive | inactive | inactive | inactive
9 | CC[C@]1(O)C[C@@H]2CN(CCc3c([nH]c4ccccc34)[C@@](C(=O)OC)(c3cc4c(cc3OC)N(C)[C@H]3[C@@](O)(C(=O)OC)[C@H](OC(C)=O)[C@]5(CC)C=CCN6CC[C@]43[C@@H]65)C2)C1 | inactive |  | 4.3 nM (active) | inactive | inactive | inactive | 1.88 µM (active) | inactive | 
10 | CC(=O)C1=C(C)[C@@H]2C[C@@]3(C1)[C@H](C)CC[C@H]3C2(C)C | inactive | inactive | inactive | inactive | inactive | inactive | inactive | inactive | inactive
11 | O=C(O[C@@H]1Cc2c(O)cc(O)cc2O[C@@H]1c1cc(O)c(O)c(O)c1)c1cc(O)c(O)c(O)c1 | inactive |  | 10600 nM (active) |  | inactive | inactive |  | inactive | inactive
12 | O=C1NCC2(CCN(CCc3ccccc3)CC2)O1 | inactive | inactive | inactive | inactive | inactive | inactive | inactive | inactive | inactive
13 | O=C(O)c1cc(Cl)cc(Cl)c1 | inactive | inactive | inactive | inactive | inactive | inactive | inactive | inactive | inactive
14 | O=C(O)c1cccc(C(=O)O)c1 | inactive | inactive | inactive | inactive | inactive | inactive | inactive | inactive | inactive
